Among the data in PubChem BioAssay AID2570 (National Center for Advancing Translational Sciences (NCATS), 2010) are max response values, retold here.

Results filed as inconclusive are left out. The source made the active and inactive calls. The call rests on the fitted dose curve; in most records, active means well fitted curve in the direction sought with a large enough effect; inconclusive means small, poorly fitted or top-dose-only effect, or another doubt; inactive means no such curve, though single readings can be large or run the other way.

Sequence of Vasopressin V1b receptor (Homo sapiens) (P47901 whole entry, looked up): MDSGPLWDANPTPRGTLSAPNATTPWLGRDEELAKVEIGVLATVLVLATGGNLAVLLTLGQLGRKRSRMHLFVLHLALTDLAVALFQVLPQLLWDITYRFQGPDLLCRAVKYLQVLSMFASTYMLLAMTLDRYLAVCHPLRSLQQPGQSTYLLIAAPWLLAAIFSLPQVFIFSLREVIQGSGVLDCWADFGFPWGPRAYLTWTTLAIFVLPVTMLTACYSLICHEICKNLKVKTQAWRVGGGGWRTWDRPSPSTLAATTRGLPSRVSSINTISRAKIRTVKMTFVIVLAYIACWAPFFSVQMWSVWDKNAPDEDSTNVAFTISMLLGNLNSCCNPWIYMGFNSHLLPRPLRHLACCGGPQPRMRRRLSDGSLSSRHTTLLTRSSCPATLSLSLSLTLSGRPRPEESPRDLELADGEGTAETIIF

In the experiment the target is Vasopressin V1b receptor (Homo sapiens) (UniProt P47901). Put plainly: Counterscreen Concentration-Response Assay for Antagonists of the Neuropeptide S Receptor: Vasopressin Receptor Calcium Signal Transduction. The settings on record: CHO-AVPR1B, vasopressin-stimulated calcium fluorescence, FDSS. A digest of the protocol:
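CHO cells stably expressing human AVPR1B, calcium-dye loaded, were given compound, then stimulated with 60 nM vasopressin in HBSS/0.1% BSA. Peak kinetic fluorescence was normalized to DMSO and no-signal controls; AC50 from Hill fits.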
For the molecule `N=c1c2c(ccn1Cc1ccccc1)Oc1ccc3ccccc3c1C2c1ccccc1` (stereo unspecified), the max response was 18.5% (inactive).

Regarding `COc1ccc(-n2cnc3c(c2=N)C(c2cccc(OC)c2)c2c(ccc4ccccc24)O3)cc1` (stereo unspecified), the max response is -14.1% (inactive).

Take `COc1cccc(C2C(C#N)=C(NC(=O)NCc3ccccc3)Oc3ccc4ccccc4c32)c1` (stereo unspecified): the max response was -21.8% (inactive).

As to `COc1cccc(C2c3c(ncn(-c4ccccc4-c4ccccc4)c3=N)Oc3ccc4ccccc4c32)c1` (stereo unspecified), the max response is 13.8% (inactive).

As for `COc1cccc(C2C(C#N)=C(NC(=O)CCc3ccccc3)Oc3ccc4ccccc4c32)c1` (stereo unspecified), the max response is 10.7% (inactive).

For `CC(C)(C)OC(=O)Nc1ncnc2c1C(c1ccccc1)c1c(ccc3ccccc13)O2` (stereo unspecified), the max response was 14.3% (inactive).

As for `COc1cccc(C2c3c(ncn(-c4ccccc4SC)c3=N)Oc3ccc4ccccc4c32)c1` (stereo unspecified), the max response is 14.8% (inactive).

For `Cc1c(P(=S)(c2ccccc2)c2ccccc2)[n+]2ccccc2n1C/C=C/c1ccccc1`, the max response was 1.44% (inactive).

As for `COc1ccc2c(c1)Oc1ncn(CCN3CCOCC3)c(=N)c1C2c1ccc(OC)c(OC)c1` (stereo unspecified), the max response was -21.2% (inactive).

On to `N=c1c2c(ccn1CCCc1ccccc1)Oc1ccc3ccccc3c1C2c1ccccc1` (stereo unspecified), for which the max response is -23.7% (inactive).

As for `COc1ccc(C2C3=C(N=CN(CCN4CCOCC4)C3N)Oc3ccccc32)cc1OC` (stereo unspecified), the max response is 19.6% (inactive).

On to `N=c1c2c(ccn1-c1ccccc1)Oc1ccc3ccccc3c1C2c1ccccc1` (stereo unspecified), for which the max response was -28.3% (inactive).

With `Cc1c(P(=S)(c2ccccc2)c2ccccc2)c2ccccc2n1C/C=C/c1ccccc1`, the max response is 0.93% (inactive).

Take `O=C(NCc1ccccc1)Nc1ncnc2c1C(c1ccccc1)c1c(ccc3ccccc13)O2` (stereo unspecified): the max response is -5.16% (inactive).

On to `COc1cccc(C2c3c(ncn(-c4ccccc4C#N)c3=N)Oc3ccc4ccccc4c32)c1` (stereo unspecified), for which the max response is 2.63% (inactive).

For `COc1cccc(C2c3c(ncn(-c4ccccc4)c3=N)Oc3ccc4ccccc4c32)c1OC` (stereo unspecified), the max response was -5.77% (inactive).

Consider `COc1ccc(C2c3ccc4ccccc4c3Oc3ncn(CCN4CCOCC4)c(=N)c32)cc1OC` (stereo unspecified), for which the max response is -8.9% (inactive).

Turning to `N=c1c2c(ccn1CCc1ccccc1)Oc1ccc3ccccc3c1C2c1ccccc1` (stereo unspecified), the max response was 11.4% (inactive).

With `Nc1ncnc2c1C(c1ccccc1)c1c(ccc3ccccc13)O2` (stereo unspecified), the max response is 4.27% (inactive).

Turning to `Cc1c(P(=S)(c2ccccc2)c2ccccc2)c2ccccc2n1C(=O)Cc1ccccc1`, the max response was 5.72% (inactive).

For the molecule `COc1cccc(C2c3c(ncn(-c4ccc(C)cc4)c3=N)Oc3ccc4ccccc4c32)c1` (stereo unspecified), the max response was -0.274% (inactive).
